From PubChem BioAssay (NCI)
Compounds without any hit were thinned out: in the full panel of roughly 79,000, 15% have a hit. Active and inactive are the calls of the source. Cut-off read from the data, not from the text of the source: active = growth inhibition above about 70%; inactive = the rest.

assay: NCI Yeast Anticancer Drug Screen. Data for the rad50 strain (AID 155);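 note: 0% = growth of vehicle-only cultures of the same strain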; conditions: S. cerevisiae rad50 strain growth inhibition; at 50.0 µM; hits give high values
Outline: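 A DNA repair-deficient yeast mutant serves as the test organism; compound-induced growth inhibition is calculated against vehicle-treated cells.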

Row | SMILES | growth inhibition
1 | CC(C)C(O)(C(=O)OCC1=CC[N+]2([O-])CCC(O)C12)C(C)O (configuration not stated) | -16.9% (inactive)
2 | C1CC[N+]2=C(C1)OCCC2 | 12.1% (inactive)
3 | O=C(Nc1ccccc1)c1ccc([As](c2ccc(C(=O)Nc3ccccc3)cc2)c2ccc(C(=O)Nc3ccccc3)cc2)cc1 | -8.9% (inactive)
4 | CC1N=C(c2ccccc2)C2(c3ccccc3)C(C)N12 (configuration not stated) | -7% (inactive)
5 | COc1ccc2c(c1)c(CC(C)[N+](=O)[O-])c(C)n2Cc1ccccc1 (configuration not stated) | 6.5% (inactive)
6 | C(=C\C1CC2CCCN2O1)/c1ccccc1 (configuration not stated) | 39.9% (inactive)
7 | CCOP(=O)(OCC)/C(C#N)=C/c1cccn1C | -0.95% (inactive)
8 | CC[C@@H]1C[C@H]2CC3c4[nH]c5ccc(O)cc5c4CCN(C2)C31 | 3.4% (inactive)
9 | Oc1c(Cl)cccc1Cl | -22.4% (inactive)
10 | CCCCCC(N)CC(=O)O (configuration not stated) | 8.95% (inactive)
11 | CCOP(=S)(OCC)OP(=S)(OCC)OCC | -44.5% (inactive)
12 | O=C1NC(=O)C2(CCOCC2)C(=O)N1 | -5.15% (inactive)
13 | O=[P+](O)c1cccnc1 | 6.6% (inactive)
14 | O=C1NC(=O)C(CCO)(c2ccccc2)C(=O)N1 | -21.6% (inactive)
15 | CC(Br)CN(CC(C)Br)c1ccc(-c2ccccc2)cc1 (configuration not stated) | 38.5% (inactive)
16 | C[N+](C)(Cc1ccc([N+](=O)[O-])cc1)c1ccc(N(CCCl)CCCl)cc1 | -4% (inactive)
17 | CCC1(CCO)C(=O)NC(=O)NC1=O | -1.6% (inactive)
18 | O=C(Cc1ccc2c(c1)OCO2)c1cn(C(=O)Cc2ccc3c(c2)OCO3)c2ccccc12 | 18.7% (inactive)
19 | c1ccc([As](c2ccccc2)c2ccccc2)cc1 | 0.75% (inactive)
20 | COc1cc2c(cc1OC)-c1c3c(cc4c1[C@H](C2)N(C)CC4)OCO3 | -5% (inactive)
21 | CS(=N)(=O)CCC(N)P(=O)(O)O (configuration not stated) | -29.8% (inactive)
22 | NCC(=O)c1ccc(O)c(O)c1 | -8.85% (inactive)
23 | CC([Se])=Nc1ccc(Br)cc1 | 21.6% (inactive)
24 | CC(=O)C1CCC2C3CCC4CC(O)CCC4(C)C3CCC12C (configuration not stated) | 6.2% (inactive)

assay: NCI Yeast Anticancer Drug Screen. Data for the mec2-1 strain (AID 157); conditions: S. cerevisiae mec2-1 strain, at 50.0 µM, hits give high values
Outline: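 Vehicle-treated cultures served as reference for growth inhibition of compound-exposed mec2-1 yeast.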

Row | SMILES | growth inhibition
25 | O=Cc1ccccc1.[C-]#[O+].[C-]#[O+].[C-]#[O+].[Cr] | -34.2% (inactive)
26 | CCCCOCCOC(=O)CCl | -21.1% (inactive)
27 | N#Cc1ccccn1 | -30.7% (inactive)
28 | O=[As](O)(O)CC(Br)CBr (configuration not stated) | 12% (inactive)
29 | C1CCC(N([P-]P([P-]N(C2CCCCC2)C2CCCCC2)N(C2CCCCC2)C2CCCCC2)C2CCCCC2)CC1.[C-]#[O+].[C-]#[O+].[C-]#[O+].[C-]#[O+].[C-]#[O+].[C-]#[O+].[Fe].[Fe] (configuration not stated) | -28.1% (inactive)
30 | CC1CN1C(=O)NCCCCCCNC(=O)N1CC1C (configuration not stated) | -0.2% (inactive)
31 | CN(C)[C@@H]1C(=O)C(C(N)=O)=C(O)[C@@]2(O)C(=O)C3=C(O)c4c(O)ccc(Cl)c4[C@@](C)(O)[C@H]3C[C@@H]12 | 1.1% (inactive)
32 | C[Si](C)(C)[C@@]1([Se]c2ccccc2)CC[C@@H]1C(=O)c1ccccc1 | -26.4% (inactive)
33 | CCC1(CCSC#N)C(=O)NC(=O)NC1=O | -8.6% (inactive)
34 | CC1NC1(c1ccccc1)n1ccnc1 (configuration not stated) | -18.1% (inactive)
35 | O=P(O)(O)c1ccccc1 | -3.85% (inactive)
36 | O=NN(c1ccccc1)c1ccccc1 | 9.8% (inactive)
37 | c1ccc(N=PNc2ccccc2)cc1 (configuration not stated) | -6.25% (inactive)
38 | [C-]#[O+].[C-]#[O+].[C-]#[O+].[C-]#[O+].[Mo].c1ccc([As](CC[As](c2ccccc2)c2ccccc2)c2ccccc2)cc1 | -0.4% (inactive)
39 | O=C1NC(=O)C(Cc2ccc3c(c2)OCO3)C(=O)N1 | -9.5% (inactive)
40 | ClC1CC2CC1C1CNCC21 (configuration not stated) | -14.6% (inactive)
41 | CC(C)C(O)(C(=O)OCC1=CC[N+]2([O-])CCC(O)C12)C(C)O (configuration not stated) | -29.7% (inactive)
42 | C1CC[N+]2=C(C1)OCCC2 | -2.15% (inactive)
43 | O=C(Nc1ccccc1)c1ccc([As](c2ccc(C(=O)Nc3ccccc3)cc2)c2ccc(C(=O)Nc3ccccc3)cc2)cc1 | -7% (inactive)
44 | CC1N=C(c2ccccc2)C2(c3ccccc3)C(C)N12 (configuration not stated) | 6.8% (inactive)
45 | COc1ccc2c(c1)c(CC(C)[N+](=O)[O-])c(C)n2Cc1ccccc1 (configuration not stated) | 8.35% (inactive)
46 | C(=C\C1CC2CCCN2O1)/c1ccccc1 (configuration not stated) | -20.5% (inactive)
47 | CCOP(=O)(OCC)/C(C#N)=C/c1cccn1C | -32.7% (inactive)
